A number with no mark means an inactive call. For some of these results: Entries with a potency or affinity are not part of this list. The source made the active and inactive calls. Unless noted, the rule behind the calls is not given here.

As a reminder, the inhibition is the relative decrease from the control value, in per cent.

Assay [1] can be described thus: antimalarial activity against Dd2 strain (AID 2302;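 active = growth inhibition above 50% at the single 2 µM test dose, taken to imply half-maximal potency below 2 µM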;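 note: 0% = DMSO untreated growth and 100% = chloroquine plus artemisinin killed control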). Particulars: P. falciparum Dd2 in RBCs, LDH growth readout, 72 h; at 2 µM; stronger effect = higher value.
Assay [2] can be described thus: human hepatoma cell viability loss – ATP luminescence, cytotoxicity control for P. falciparum antimalarial project, primary screen (AID 2303;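 active = inhibition above 50%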;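 note: 0% = DMSO wells and 100% = digitonin-killed cells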). Particulars: HepG2 viability, 24-48 h, at 10 µM, stronger effect = higher value.
The target in assay [3] is L-lactate dehydrogenase (Plasmodium falciparum (isolate CDC / Honduras)) (UniProt Q27743). In words: PfLDH activity inhibition – cell lysate, 3D7 strain, counter-screen for P. falciparum growth inhibition project (AID 2304).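 Note: 0% = vehicle and 100% = reference inhibitor.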 Particulars: P. falciparum 3D7 crude extract, LDH APAD/NBT absorbance; at 2 µM; stronger effect = higher value. (Counterscreens check selectivity or assay interference.)

The nature of assay [4]: inhibition of 3D7 malaria parasite growth – strain 3D7 (AID 2306).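 Note: 0% = DMSO wells and 100% = chloroquine plus artemisinin control wells.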 Particulars: P. falciparum 3D7 erythrocytic growth, LDH absorbance, 72 h; at 2 µM; stronger effect = higher value.
In assay [5] the target is Calcium-dependent protein kinase 1 (Plasmodium falciparum (isolate 3D7)) (UniProt P62344). The experiment in a line: PfCDPK1 kinase inhibitors, biochemical, TCAMS library (AID 1159585; cut-off not given, nearly all actives have IC50 up to about 0.98 µM;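 note: inhibitors leave more ATP so luminescence rises with inhibition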). Particulars: recombinant PfCDPK1, Kinase-Glo ATP depletion luminescence. On the technique in general: Kinase-Glo reads ATP consumption through a luciferase reaction.
For assay [6], the target named is Plasmodium falciparum protein kinase 6 (PK6, PF3D7_1337100) (UniProt Q8IDW1). The experiment in a line: PfPK6 kinase inhibitors, biochemical, TCAMS library (AID 1159586). Particulars: recombinant PfPK6, Kinase-Glo ATP depletion luminescence.
For assay [7], the target named is Protein kinase 7 (PK7), Plasmodium falciparum 3D7 (PF3D7_0213400) (UniProt Q7YTF7). The experiment in a line: inhibition of Plasmodium PK7 catalytic activity – biochemical, TCAMS antimalarial set, Kinase-Glo luminescence (AID 1159587). As to conditions: recombinant PfPK7, Kinase-Glo ATP depletion luminescence.
Assay [8] concerns the target Calcium-dependent protein kinase 4 (Plasmodium falciparum (isolate 3D7)) (UniProt Q8IBS5). The experiment in a line: PfCDPK4 kinase inhibitors, biochemical, TCAMS library (AID 1159588; cut-off not given, nearly all actives have IC50 up to about 0.91 µM). Particulars: recombinant PfCDPK4, Kinase-Glo ATP depletion luminescence.

Chain of Protein kinase 7 (PK7), Plasmodium falciparum 3D7 (PF3D7_0213400) (Q7YTF7 1-343): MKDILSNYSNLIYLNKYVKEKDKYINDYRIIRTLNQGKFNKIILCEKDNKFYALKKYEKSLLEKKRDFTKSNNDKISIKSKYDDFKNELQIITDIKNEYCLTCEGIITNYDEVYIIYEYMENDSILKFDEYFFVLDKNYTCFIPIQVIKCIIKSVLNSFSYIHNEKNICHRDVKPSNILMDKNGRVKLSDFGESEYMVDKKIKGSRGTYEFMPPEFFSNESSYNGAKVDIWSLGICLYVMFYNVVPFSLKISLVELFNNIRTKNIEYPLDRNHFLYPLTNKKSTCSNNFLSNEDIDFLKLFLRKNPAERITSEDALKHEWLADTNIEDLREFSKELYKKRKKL
Chain of Plasmodium falciparum protein kinase 6 (PK6, PF3D7_1337100) (Q8IDW1 1-305): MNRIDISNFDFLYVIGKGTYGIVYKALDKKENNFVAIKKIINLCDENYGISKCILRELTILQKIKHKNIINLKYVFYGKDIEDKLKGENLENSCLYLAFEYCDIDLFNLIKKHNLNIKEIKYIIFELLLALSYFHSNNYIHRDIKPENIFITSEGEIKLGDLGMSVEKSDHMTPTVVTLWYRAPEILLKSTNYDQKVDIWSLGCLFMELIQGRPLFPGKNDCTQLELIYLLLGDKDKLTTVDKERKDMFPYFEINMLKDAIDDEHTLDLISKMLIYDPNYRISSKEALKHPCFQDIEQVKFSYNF
Chain of Calcium-dependent protein kinase 1 (Plasmodium falciparum (isolate 3D7)) (P62344 whole entry, looked up): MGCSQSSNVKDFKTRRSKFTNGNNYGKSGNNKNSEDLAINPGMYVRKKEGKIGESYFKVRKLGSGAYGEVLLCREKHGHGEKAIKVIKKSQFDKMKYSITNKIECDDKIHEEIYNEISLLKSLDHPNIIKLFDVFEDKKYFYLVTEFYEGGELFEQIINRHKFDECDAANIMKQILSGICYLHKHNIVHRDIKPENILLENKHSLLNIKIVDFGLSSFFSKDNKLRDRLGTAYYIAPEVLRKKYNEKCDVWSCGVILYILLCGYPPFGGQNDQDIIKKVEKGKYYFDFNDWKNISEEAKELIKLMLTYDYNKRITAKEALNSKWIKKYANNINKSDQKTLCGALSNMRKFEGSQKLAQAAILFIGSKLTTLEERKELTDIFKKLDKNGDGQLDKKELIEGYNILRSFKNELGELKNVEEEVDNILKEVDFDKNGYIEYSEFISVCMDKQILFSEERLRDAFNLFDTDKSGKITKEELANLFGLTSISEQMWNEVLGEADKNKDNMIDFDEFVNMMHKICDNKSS
Chain of L-lactate dehydrogenase (Plasmodium falciparum (isolate CDC / Honduras)) (Q27743 whole entry, looked up): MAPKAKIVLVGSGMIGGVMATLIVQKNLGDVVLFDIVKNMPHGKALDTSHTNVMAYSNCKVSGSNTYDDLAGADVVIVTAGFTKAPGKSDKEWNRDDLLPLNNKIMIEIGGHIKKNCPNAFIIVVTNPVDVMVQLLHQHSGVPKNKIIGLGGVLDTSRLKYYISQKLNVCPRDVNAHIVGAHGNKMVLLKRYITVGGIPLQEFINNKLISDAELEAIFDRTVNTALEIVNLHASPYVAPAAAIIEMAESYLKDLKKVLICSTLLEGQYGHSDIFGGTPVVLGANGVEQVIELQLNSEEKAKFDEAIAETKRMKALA
Chain of Calcium-dependent protein kinase 4 (Plasmodium falciparum (isolate 3D7)) (Q8IBS5 whole entry, looked up): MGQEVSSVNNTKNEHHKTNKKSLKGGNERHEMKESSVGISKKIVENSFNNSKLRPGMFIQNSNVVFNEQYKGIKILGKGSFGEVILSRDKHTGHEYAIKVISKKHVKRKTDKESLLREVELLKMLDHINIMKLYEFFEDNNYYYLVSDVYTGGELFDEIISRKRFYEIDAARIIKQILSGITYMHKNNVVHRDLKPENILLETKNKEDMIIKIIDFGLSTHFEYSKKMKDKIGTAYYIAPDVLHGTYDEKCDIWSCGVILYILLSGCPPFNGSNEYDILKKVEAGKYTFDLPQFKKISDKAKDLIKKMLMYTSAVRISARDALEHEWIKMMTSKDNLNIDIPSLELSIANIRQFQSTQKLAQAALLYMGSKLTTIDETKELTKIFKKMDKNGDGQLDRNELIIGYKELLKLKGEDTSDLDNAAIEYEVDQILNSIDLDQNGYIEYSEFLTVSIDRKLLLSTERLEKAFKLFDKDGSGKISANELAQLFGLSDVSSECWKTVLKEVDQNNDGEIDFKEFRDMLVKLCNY

In the case of `CCN(CC)CCc1ccc2c(=O)cc(CCc3cccc(F)c3F)n(CC(=O)N(C)Cc3ccc(-c4ccc(C(F)(F)F)cc4)cc3)c2c1`, the growth inhibition in assay [1] was 45%; in assay [4], 97% (active). For the same compound, the inhibition was 98% (active) in assay [2] and 1% in assay [3]. The result in assay [5], in assay [6], in assay [7] and in assay [8] was inactive.

`Oc1cc(Nc2ccnc3cc(-c4cccc(CN5CCOCC5)c4)ccc23)c(F)cc1Cl`: the growth inhibition in assay [1] was 89% (active); in assay [4], 100% (active). Moreover, the inhibition in assay [2] was 12%; in assay [3], -4%. Also, the result in assay [5], in assay [6], in assay [7] and in assay [8] was inactive.

With `Clc1ccc(OCc2ccccc2)c(-c2nc(-c3nc4ccc(Cl)cc4[nH]3)cs2)c1`, the growth inhibition was 60% (active) in assay [1] and 99% (active) in assay [4]. Moreover, the inhibition is -9% in assay [2] and -3% in assay [3]. Further, the outcome in assay [5], in assay [6], in assay [7] and in assay [8] was inactive.

`CCc1cn2c3c(cc(C(=O)N[C@@H](Cc4cccc(F)c4)[C@H](O)CNC4CC4)cc13)N(C)S(=O)(=O)CC2`: the growth inhibition in assay [1] and in assay [4] was 98% (active) each time. In addition, the inhibition is 2% in assay [2] and 1% in assay [3]. Also, the outcome in assay [5], in assay [6], in assay [7] and in assay [8] was inactive.

`NC1CCN(Cc2cccc(-c3cccc(-c4nc5ccccc5[nH]4)c3)c2)C1` (stereo not given): the growth inhibition in assay [1] is -2%; in assay [4], 100% (active). Besides, the inhibition is 14% in assay [2] and -3% in assay [3]. Besides, the outcome in assay [5], in assay [6], in assay [7] and in assay [8] was inactive.

As to `COc1ccc(OC)c2c1C[C@@H]1NC[C@H]2c2c(OC)ccc(OC)c21`, the growth inhibition in assay [1] is 3%; in assay [4], 99% (active). Moreover, the inhibition in assay [2] was 2%; in assay [3] it was 1%. In addition, the result in assay [5], in assay [6], in assay [7] and in assay [8] was inactive.

For `Nc1nc(Nc2ccc(Cl)cc2)nc2ccccc12`, the figures for the growth inhibition in assay [1] and in assay [4] were 21% and 101% (active), respectively. Further, the values for the inhibition in assay [2] and in assay [3] were 6% and -2%, respectively. For the same compound, the outcome in assay [5], in assay [6], in assay [7] and in assay [8] was inactive.

Consider `CCN(CC)CCCCNc1cc(-c2[nH]c(C(C)(C)C)nc2-c2ccc3cc(OC)ccc3c2)ccn1`, for which the growth inhibition is 76% (active) in assay [1] and 85% (active) in assay [4]. Besides, the figures for the inhibition in assay [2] and in assay [3] were 23% and 5%, respectively. Also, the result in assay [5], in assay [6], in assay [7] and in assay [8] was inactive.

As to `CN(C)Cc1ccc(-c2cc3c(-c4ccc(CN(C)C)cc4)ccnc3[nH]2)cc1`, the growth inhibition in assay [1] is 96% (active); in assay [4] it was 100% (active). Further, the inhibition is 86% (active) in assay [2] and 0% in assay [3]. For the same compound, the result in assay [5], in assay [6], in assay [7] and in assay [8] was inactive.

Regarding `COc1cc2nc(N3CCC(CNC(=O)c4cc5ccccc5s4)CC3)nc(N)c2cc1OC`, the growth inhibition in assay [1] and in assay [4] was 101% (active) each time. Also, the inhibition is 8% in assay [2] and 2% in assay [3]. The result in assay [5], in assay [6], in assay [7] and in assay [8] was inactive.

Take `NC1=NC(c2ccccc2)(c2ccccc2)C(=O)N1CCCCc1ccccn1`: the growth inhibition in assay [1] was 56% (active); in assay [4], 94% (active). Moreover, the inhibition was 10% in assay [2] and -4% in assay [3]. Further, the result in assay [5], in assay [6], in assay [7] and in assay [8] was inactive.

For the compound `NC(N)=Nc1nc(-c2cccc(NC(=O)NCCc3c[nH]c4ccc(OCc5ccccc5)cc34)c2)cs1`, the figures for the growth inhibition in assay [1] and in assay [4] were 30% and 101% (active), respectively. In addition, the inhibition is -2% in assay [2] and 0% in assay [3]. For the same compound, the result in assay [5], in assay [6], in assay [7] and in assay [8] was inactive.

With `Cc1nc(-c2ccc(-c3ccc(C(=O)Nc4ccc(C(C)C)c(OCCN(C)C)c4)cc3)c(C)c2)no1`, the growth inhibition in assay [1] was 45%; in assay [4], 99% (active). The inhibition in assay [2] is 49%; in assay [3], -2%. For the same compound, the result in assay [5], in assay [6], in assay [7] and in assay [8] was inactive.

For `FC(F)(F)c1cc(Nc2ncnc3ccc(Br)cc23)ccc1OCc1ccccc1`, the growth inhibition in assay [1] was 9%; in assay [4], 87% (active). Moreover, the inhibition in assay [2] was 12%; in assay [3], 6%. For the same compound, the result in assay [5], in assay [6], in assay [7] and in assay [8] was inactive.

Consider `COc1ccc(NC(=O)Nc2ccc(Nc3nc(C)cc(N(C)C)n3)cc2)cc1`, for which the growth inhibition is 99% (active) in assay [1] and 102% (active) in assay [4]. Also, the inhibition in assay [2] is 11%; in assay [3], -3%. Also, the outcome in assay [5], in assay [6], in assay [7] and in assay [8] was inactive.

Turning to `Cc1cccc2[nH]c(-c3cccc(-c4ccc(CNCc5ccc(S(C)(=O)=O)cc5)cc4)c3)nc12`, the growth inhibition was 98% (active) in assay [1] and 101% (active) in assay [4]. Besides, the inhibition in assay [2] was 8%; in assay [3], 6%. The outcome in assay [5], in assay [6], in assay [7] and in assay [8] was inactive.

Turning to `Cc1ccc(O)cc1C[C@@H]1C(=O)CC[C@@]2(C)[C@H]1CC[C@]2(C)O`, the growth inhibition is -6% in assay [1] and 96% (active) in assay [4]. The inhibition is 4% in assay [2] and 1% in assay [3]. Further, the result in assay [5], in assay [6], in assay [7] and in assay [8] was inactive.

For the compound `CN1CCN(CC(O)CNC(=O)Nc2ccc(Cl)cc2)CC1` (stereo not given), the growth inhibition in assay [1] is 98% (active); in assay [4] it was 99% (active). For the same compound, the inhibition is 1% in assay [2] and -3% in assay [3]. Besides, the result in assay [5], in assay [6], in assay [7] and in assay [8] was inactive.

Regarding `O=C(Nc1cccc(-c2ccc(CN3CCCC3)cc2)c1)c1cccc(Cl)c1`, the growth inhibition in assay [1] is 61% (active); in assay [4], 100% (active). Moreover, the figures for the inhibition in assay [2] and in assay [3] were 32% and -3%, respectively. For the same compound, the outcome in assay [5], in assay [6], in assay [7] and in assay [8] was inactive.

For `CCc1c(CCNCCCCCCNCCc2ccc(OC)c(OC)c2C)ccc(OC)c1OC`, the growth inhibition in assay [1] is 1%; in assay [4] it was 98% (active). In addition, the inhibition in assay [2] was 16%; in assay [3] it was 5%. The result in assay [5], in assay [6], in assay [7] and in assay [8] was inactive.

For the origin of these results see PubChem BioAssay.
